From publication PMC4336329 (PLoS ONE, 2015)
The campaign covered roughly 310,000 compounds. About 2,200 (0.71%) showed an effect of 50% or more. The effect is printed as a negative number. Many of the other results were omitted from the sample, so strong results are more common in it than they were.

Target: human ether-à-go-go-related gene (hERG) potassium channel (human, UniProt Q12809)
Assay: primary screen, population patch clamp on CHO cells stably expressing hERG; higher = less effect of the substance

Sequence of human ether-à-go-go-related gene (hERG) potassium channel (Q12809 whole entry, looked up): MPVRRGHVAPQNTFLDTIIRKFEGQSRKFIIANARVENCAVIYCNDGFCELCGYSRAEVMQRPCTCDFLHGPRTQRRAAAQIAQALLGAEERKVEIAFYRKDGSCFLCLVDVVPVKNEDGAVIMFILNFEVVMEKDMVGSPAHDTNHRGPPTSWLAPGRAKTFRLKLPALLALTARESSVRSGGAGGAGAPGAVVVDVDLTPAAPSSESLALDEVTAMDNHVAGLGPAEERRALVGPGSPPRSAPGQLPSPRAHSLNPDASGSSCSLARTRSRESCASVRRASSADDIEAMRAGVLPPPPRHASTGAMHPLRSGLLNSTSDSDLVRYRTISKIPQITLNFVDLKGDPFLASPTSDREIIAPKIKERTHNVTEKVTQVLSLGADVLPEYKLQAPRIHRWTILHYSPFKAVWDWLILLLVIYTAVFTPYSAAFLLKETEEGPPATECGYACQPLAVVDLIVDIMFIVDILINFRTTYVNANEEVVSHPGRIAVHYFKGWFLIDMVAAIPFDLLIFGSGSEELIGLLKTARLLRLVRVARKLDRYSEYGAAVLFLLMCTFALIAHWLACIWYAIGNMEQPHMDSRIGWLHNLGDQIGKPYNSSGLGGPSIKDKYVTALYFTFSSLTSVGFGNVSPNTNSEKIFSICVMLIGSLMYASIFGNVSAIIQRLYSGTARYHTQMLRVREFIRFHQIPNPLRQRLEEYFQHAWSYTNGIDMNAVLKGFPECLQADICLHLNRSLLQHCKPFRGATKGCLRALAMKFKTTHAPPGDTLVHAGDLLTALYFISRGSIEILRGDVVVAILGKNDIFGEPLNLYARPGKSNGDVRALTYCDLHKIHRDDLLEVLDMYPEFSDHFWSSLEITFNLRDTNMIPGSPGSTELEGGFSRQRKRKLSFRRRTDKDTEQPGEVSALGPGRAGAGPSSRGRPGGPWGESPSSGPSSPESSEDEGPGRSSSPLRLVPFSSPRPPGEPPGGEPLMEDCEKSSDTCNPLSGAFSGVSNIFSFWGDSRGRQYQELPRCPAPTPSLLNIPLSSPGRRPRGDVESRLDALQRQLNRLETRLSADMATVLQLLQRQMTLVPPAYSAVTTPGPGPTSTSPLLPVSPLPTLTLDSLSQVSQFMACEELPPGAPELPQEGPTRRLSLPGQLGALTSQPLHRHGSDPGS

SMILES	hERG current change (%, negative = inhibition) at 1uM
COc1cccc(CN2CCCC(CNC(=O)c3ccc(F)cc3)C2)c1OC (centres unmarked)	-12.6%
Cc1cccc(NS(=O)(=O)c2cccc(C(=O)NCC3(N4CCCCC4)CCCCC3)c2)c1	-45.1%
COc1ccc(CN2CCCC(C(=O)c3ccc(Cl)cc3)C2)cc1Cn1cncn1 (centres unmarked)	-59.9%
Oc1ccc(N2CCN(c3ccnc4cc(Cl)ccc34)CC2)cc1	5.36%
COc1ccc(C2C(C(=O)N3CCN(c4ccccn4)CC3)CCC(=O)N2c2ccc(OC)cc2)cc1 (centres unmarked)	-0.548%
Clc1ccc2[nH]c3c(NCCN4CCOCC4)ncnc3c2c1	-2.76%
CC(C)(C)c1ccc(OCCCC(=O)N2CCOCC2)cc1	-2.13%
OCCNC(=S)NCCc1ccccc1	9.19%
COc1ccccc1N(CC(O)CN1CCCCC1)S(=O)(=O)c1ccc(C)cc1 (centres unmarked)	2.61%
CCOc1ccc(OCC(=O)Nc2ccc(OC)cc2[N+](=O)[O-])cc1	8.89%
Cc1ccccc1C(=O)Nc1ccnn1C1CCN(CCCc2ccccc2)CC1	-84.5%
COc1ccc(C(=O)NC2CC2)cc1OC1CCN(Cc2ccccc2O)CC1	-91.5%
CCOC(=O)C(C(=O)OCC)C(Nc1cccc(Br)c1)c1ccccc1 (centres unmarked)	14.1%
CC(C)CC(=O)Nc1ccc(C(=O)NNC(=O)C(c2ccccc2)c2ccccc2)cc1	12.2%
O=C(NC(CC(=O)N1CCN(c2ccc([N+](=O)[O-])cc2)CC1)c1ccccc1)c1ccccc1Cl (centres unmarked)	-69%
Cn1c(-c2cccc([N+](=O)[O-])c2)cnc1NCc1cccc([N+](=O)[O-])c1.O=C(O)C(=O)O	-28.2%
Cl.ClCCN1CCN(c2ccnc3cc(Cl)ccc23)CC1	7.03%
CCCCN(C(=O)c1cc(OC)c(OC)c(OC)c1)C1=CC2CCC(C1)N2C.Cl (centres unmarked)	8.68%
CCn1c2ccccc2c2cc(CNCc3ccc(OC)cc3OC)ccc21.O=C(O)C(=O)O	-47.5%
CCc1ccccc1NC(=O)CN1CCN(C(=O)c2cccc(-n3cnnn3)c2)CC1	-5.51%
C/C=C\C(=O)Nc1cccc(C2=NOC3(C2)C[C@@H](C(N)=O)N(C(=O)c2ccccc2)C3)c1 (some centres unmarked)	11.6%
O=C(CC1CCCC1)Nc1nnc(C2CC2)s1	11.5%

SMILES	hERG current change (%, negative = inhibition) at 1uM
COc1ccc([C@@H]2Sc3cc(OC)ccc3N(CCN(C(C)C)C(C)C)C(=O)[C@H]2OC(C)=O)cc1.Cl	-70%
CC1CCCN(CC(O)COc2ccc(-c3ccccc3)cc2)C1 (centres unmarked)	-57.8%
CCN(CC)CCSc1nnc2c3cc(F)ccc3n(Cc3ccccc3)c2n1	-53.8%
CCCCOc1c(Cl)cc(C(=O)N(C)CC(=O)Nc2ccc(N3CCOCC3)cc2)cc1OCC	9.76%
Cc1cccn2c(=O)c3cc(C(=O)NC4CCCC4)c(=N)n(C4CCCC4)c3nc12	-87%
COc1ccc2c(c1)sc(N)[n+]2Cc1cc(C)cc2cccnc12.[Br-]	-26.5%
CC(C)(C)c1nc2ccccc2[nH]1	10.8%
C=CCn1c(SCC(=O)N2CCN(C(=O)c3ccco3)CC2)nc2sc(CC)cc2c1=O	-85.6%
Cc1ccccc1C(=O)NNC(=S)Nc1cccc(C(F)(F)F)c1	13.2%
CC(=O)c1cccc(CN2CCCCC2C(=O)Nc2ccc(Oc3ccccc3)nc2)c1 (centres unmarked)	0.714%
Cc1ccc(-c2nnc(SCc3ccc(C#N)cc3)n2Cc2ccco2)cc1	-19.2%
CCOc1ccc(-n2c(SCC(=O)Nc3nccs3)nnc2-c2ccoc2C)cc1	-35.1%
CC(C)Oc1ccc(CNC(=O)C2CCN(C(=O)N3CCOc4ccccc43)CC2)cc1	6.25%
O=c1c(Cc2ccc(F)cc2)c(O)ccn1CCCn1ccnc1	20.5%
CCOC(=O)n1c(=O)n(Cc2ccccc2Cl)c2ccccc21	10.3%
CCOc1cc(N2CCOCC2)c(OCC)cc1NCC(=O)N1CCN(Cc2ccccc2)CC1.Cl	9.92%
O=C(c1ccc2c(c1)OCO2)C1CCCN(Cc2ccc(F)c(F)c2)C1 (centres unmarked)	5.03%
Cc1ccc(CNC(=O)N2CCN(c3ccc(C)cc3)CC2)cc1	14.1%
Cc1c(C(=O)O)c(C(=O)O)nc2ccc(N3CCOCC3)cc12	10.3%
CCOC(=O)C1(CCOc2ccccc2)CCN(Cc2ccc(OC)c(COC)c2)CC1	-77.3%
N=c1c(S(=O)(=O)c2ccccc2)cc2c(=O)n3ccccc3nc2n1Cc1cccnc1	6.5%
Cc1cc(C)n2nc(NCc3cccc(Br)c3)nc2n1	-32.1%

SMILES	hERG current change (%, negative = inhibition) at 1uM
CCOC(=O)C(C)n1cnc2c1c(=O)[nH]c(=O)n2C (centres unmarked)	8.76%
c1csc(-c2nnc(NC3CCCCC3)c3ccccc23)c1	-40.8%
COc1ccc(C(=O)C2CCCN(Cc3ccc4nonc4c3)C2)cc1F (centres unmarked)	3.27%
Cc1cccc(C)c1Nc1nnc(SCC(=O)c2ccc(Br)s2)s1	12.4%
CCCCNC(=O)N1CCOCCOCCN(C(=O)NCCCC)CCOCCOCC1	7.75%
O=C(CSc1nnc(-c2ccccc2)n1Cc1ccco1)NCc1ccc2c(c1)OCO2	-22.2%
CC(=O)Nc1ccc(Oc2sc(C(=O)c3ccccc3)c(N)c2C#N)cc1	9.56%
O=C(CN1CCN(C(=O)C2COc3ccccc3O2)CC1)Nc1ccccc1 (centres unmarked)	-22.5%
CC(C)(C)C(=O)Cn1c(NCCCl)nc2ccccc21.Cl	13.8%
COc1ccc(C2CC(=O)C(C=NCCO)=C(O)C2)cc1OC (centres unmarked)	13.4%
CCc1ccc(NC(=O)CN2CCC(C(=O)c3ccc(OC)cc3)CC2)cc1	-3.64%
FC(F)(F)c1ccncc1-c1nnc(C2CCCCC2)o1	15.5%
CCOc1cc(/C=N/NC(=O)c2cccnc2)cc(Br)c1OCC(N)=O	-69.4%
Cc1coc2cc3oc(=O)c(CCC(=O)N4C[C@H]5C[C@@H](C4)c4cccc(=O)n4C5)c(C)c3cc12	-16.8%
COc1ccc(NC(=O)CN2CCN(c3ccc(F)cc3)CC2)cc1	7.86%
COc1ccc(CNC(=O)CN2CCC(C(=O)c3ccc(OC)cc3)CC2)cc1	-15.3%
Cc1ccc(N(CC(=O)NC(C)(C)C)C(=O)CNC(=O)c2cccs2)cc1	7.4%
Cc1ccccc1CC1(CO)CCCN(C(=O)c2ccccc2Cl)C1 (centres unmarked)	-70.4%
CCOC(=O)N1CCN(Cc2nc(N)nc(Nc3ccc(Cl)cc3)n2)CC1	-22.7%
CCN(CC)c1nc2ccccc2c(N)c1-c1ccccc1.O=C(O)C(=O)O	-53.9%
Cc1cc(C)c[n+](-c2nc3ccccc3nc2[N-]S(=O)(=O)c2cccs2)c1	2.45%
CCCN1CCN(S(=O)(=O)c2c(C)[nH]c(C)c2C(=O)N2CCCCC2)CC1	-0.989%

SMILES	hERG current change (%, negative = inhibition) at 1uM
CN(C)CCOc1ccc2c(c1)Sc1ccccc1CC2=O.Cl	-18.3%
O=C(N/C(=C\c1ccccc1)C(=O)N1CCOCC1)c1cccc(Br)c1	18.8%
O=C1NCCN(Cc2cccc(Oc3ccccc3)c2)C1CC(=O)N1CCCO1 (centres unmarked)	12.1%
COc1cc(C)ccc1OCc1cc(C(=O)N(C)CCCN2CCOCC2)no1	-7.67%
CCCOc1ccc(N2CC(C(=O)NC3=NCCS3)CC2=O)cc1 (centres unmarked)	-26%
Cc1ccc2sc(NNC(=O)C3COc4ccccc4O3)nc2c1C (centres unmarked)	9.9%
Cc1ccc2nc3c(cc(C(=O)NC4CCS(=O)(=O)C4)n3Cc3ccccc3)c(=O)n2c1 (centres unmarked)	21.4%
Oc1[nH]c2ccc(Br)cc2c1N=NC(=S)N1CCOCC1	17.6%
CCCN1C(=O)/C(=C/C=C2\N(CC)c3ccccc3C2(C)C)SC1=S	5.72%
CCOC(=O)C1(CCOc2ccccc2)CCN(Cc2ccc3c(c2)OCCO3)CC1	-25.8%
CC(=O)C[C@H]1c2ccccc2S(=O)(=O)N1C1CCCC1	14.6%
Cc1ccc(Cn2nnc3c(=O)[nH]c(C4CCCN(C(=O)Nc5ccc(F)cc5F)C4)nc32)cc1 (centres unmarked)	13.8%
COCCNc1nc(CSc2ccccc2)nc2sc(C)c(C)c12	11.8%
CCN(CC)CCN1C(=O)C(=O)/C(=C(/O)c2ccc(F)cc2)C1c1cccnc1 (centres unmarked)	14.9%
Cc1cccn2c(=O)c3cc(C(=O)NCCN4CCOCC4)c(=N)n(Cc4cccnc4)c3nc12	9.95%
O=C(CSc1nc2ccccc2c(=O)n1CCCO)NCc1ccccc1	-4.26%
CN1CCC(=O)N([C@H](COc2ccccc2)Cc2ccccc2)CC1	-8.2%
Cc1cccc(NC(=O)CCN2CCN(C/C=C/c3ccccc3)CC2)c1.Cl	-82.5%
CCOC(=O)C1(Cc2ccccc2C(F)(F)F)CCN(CCCn2cccn2)CC1	-49.2%
Cc1ccc(-c2nn3nnnc3c3ccccc23)cc1	12.9%
